Measurements from PubChem BioAssay AID1851 (National Center for Advancing Translational Sciences (NCATS), 2009).
About 2,600 (16%) of roughly 16,000 compounds were called active. Roughly 20% stayed inconclusive and do not appear here. Not all results are given here. Unmarked numbers belong to inactive results. Calls come from the whole dose curve; as a rule, active = well fitted curve in the direction sought with a large enough effect; inconclusive = small, poorly fitted or top-dose-only effect, or effect the other way; inactive = no such curve, though single readings can be large or run the other way.

Molecular target: Cytochrome P450 2D6 (Homo sapiens) (UniProt P10635)
Sequence (P10635 whole entry, looked up): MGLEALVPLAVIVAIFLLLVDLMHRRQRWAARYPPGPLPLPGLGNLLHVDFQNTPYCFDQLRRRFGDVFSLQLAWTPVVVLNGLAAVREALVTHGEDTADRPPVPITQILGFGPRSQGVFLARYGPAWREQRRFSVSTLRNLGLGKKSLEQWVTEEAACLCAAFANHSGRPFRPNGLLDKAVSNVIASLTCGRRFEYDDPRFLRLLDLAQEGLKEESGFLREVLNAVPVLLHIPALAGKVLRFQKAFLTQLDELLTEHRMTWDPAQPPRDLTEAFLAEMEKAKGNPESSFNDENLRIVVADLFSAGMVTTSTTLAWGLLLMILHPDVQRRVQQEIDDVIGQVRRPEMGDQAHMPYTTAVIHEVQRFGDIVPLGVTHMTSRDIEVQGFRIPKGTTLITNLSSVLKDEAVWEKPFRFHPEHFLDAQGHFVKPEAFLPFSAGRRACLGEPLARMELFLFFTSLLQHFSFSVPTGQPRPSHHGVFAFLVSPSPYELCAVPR
Experiment: Cytochrome panel assay with activity outcomes
Settings: recombinant CYP, pro-luciferin dealkylation, luminescence, p450-cyp2d6; series mostly up to 57.1 µM
% is set by controls: 0 for no effect and ±100 for the full control effect.

SMILES | activity, negative = inhibition | AC50
Cc1ccccc1CN1CCN(CC(=O)NCCCN2CCN(c3ccc(F)cc3)CC2)C1=O | – | 6.31 µM (active)
CCOC(=O)c1oc2ccccc2c1NC(=O)c1ccc(S(=O)(=O)N(C)C)cc1 | – | inactive
O=C(Oc1ccccc1)N1CCC2(CC1)CN(c1ccccn1)C2 | – | inactive
O=c1c(-c2ccccc2)nc2cnc(N3CCNCC3)nc2n1-c1ccccc1 | – | inactive
CCC(NC(=O)Nc1cc(OC)c(OC)c(OC)c1)(C(F)(F)F)C(F)(F)F | – | inactive
N#Cc1ccccc1NC(=O)Nc1cccs1 | – | inactive
Cc1ccc(SCCNC(=S)Nc2ccc(C)c(C)c2)cc1 | – | 4.47 µM (active)
N#Cc1c(-c2ccccc2)nc(-c2ccccc2)[nH]c1=O | – | inactive
Cc1nn(CCc2n[nH]c(=S)n2-c2ccc(F)c(Cl)c2)c(C)c1[N+](=O)[O-] | – | inactive
CCCOc1ccc(C(=O)CCNc2ccc(C)c(Cl)c2)cc1 | – | inactive
Cc1oc2c(C)c(O)ccc2c(=O)c1-c1ccc2ccccc2n1 | – | inactive
O=C(CSc1cccc2cccnc12)OCC(=O)c1ccccc1 | – | inactive
COC(=O)c1ccc(N2CCN(c3ccccc3)CC2)c(NC(=O)C2CC2)c1 | – | inactive
COC(=O)N1CCC2(CCCN(Cc3ccccc3)C2)CC1 | – | 10 µM (active)
Cc1ccc(S(=O)(=O)N[C@H](C(=O)Oc2ccc3c(C(F)(F)F)cc(=O)oc3c2)c2ccccc2)cc1 | – | inactive
COc1ccc2c(c1OC)C(=O)OC2[C@H]1c2c(cc3c(c2OC)OCO3)CCN1C (stereo partly drawn) | – | 10 µM (active)
C[C@@]1(C(=O)O)NCCc2cc(O)c(O)cc21 | – | inactive
CC(C)(C)NC[C@H](O)c1cc(O)cc(O)c1 | – | inactive
O=C1CCCN1CC(CN1CCOCC1)Sc1nnnn1-c1ccccc1 (stereo not drawn) | – | inactive
CCOC(=O)N/N=C1/C[C@@H](O)[C@@H](O)[C@@H]2[C@@H]3C(=O)N(CC)C(=O)[C@H]3CC[C@H]12 | -3.76% [at 11.4 µM] | –
CC(=O)c1ccc(S(=O)(=O)NC(=O)NC2CCCCC2)cc1 | – | inactive
O=C(COC(=O)c1cccc(S(=O)(=O)N2CCOCC2)c1)Nc1nc(-c2ccccc2Cl)cs1 | – | inactive
O=C(CCCCCn1c(=O)[nH]c2ccsc2c1=O)NCc1ccc2c(c1)OCO2 | – | 17.8 µM (active)
CN(C)c1nc(-c2cccnc2)nc2ccccc12 | – | 15.8 µM (active)
COC(=O)[C@H](CCSC)NC(=O)NCc1ccccc1F | – | inactive
COc1ccc(-n2c(=O)c(C)nc3cncnc32)cc1 | – | inactive

SMILES | activity, negative = inhibition | AC50
C[N+](C)(C)c1ccc([C@H](N)C(=O)O)cc1 | 6.78% [at 11.4 µM] | –
O=C(c1cc(C(F)(F)F)cc(C(F)(F)F)c1)N1CCC2(CC1)CCN(c1ccncc1)CC2 | – | 15.8 µM (active)
COc1ccc(NC(=O)CSc2ccc3c4c(cccc24)C(=O)c2ccccc2-3)cc1 | – | inactive
Cn1cccc1C(=O)N1CCC2(CCN(C(=O)Nc3ccccc3)CC2)CC1 | – | inactive
NCC(=O)Nc1ccc(Cl)cc1C(=O)c1ccc[nH]1 | 3.55% [at 11.4 µM] | –
Cc1cc(NC(=O)CN2C(=O)NC(C)(c3ccc(OC(F)F)cc3)C2=O)no1 (stereo not drawn) | – | inactive
COc1nnc(OC)c2ccccc12 | – | inactive
O=C(O)CCC(=O)CCC(=O)c1ccccc1 | – | inactive
N=C(N)SCc1cccc2c(=O)cc(-c3ccccc3)oc12 | – | 2.51 µM (active)
Oc1ccccc1C1Nc2cccc3cccc(c23)N1 | – | 10 µM (active)
Cc1nc2c(O)cccc2c(=O)[nH]1 | – | 12.6 µM (active)
CSc1nc(Oc2ccc(F)cc2)c2ccccc2n1 | – | inactive
Cc1ccc(NC(=O)C2CCN(S(C)(=O)=O)CC2)cc1 | – | inactive
O=C(Nc1cc(C(=O)Nc2ccc(S(=O)(=O)O)cc2S(=O)(=O)O)cc(C(=O)Nc2ccc(S(=O)(=O)O)cc2S(=O)(=O)O)c1)Nc1cc(C(=O)Nc2ccc(S(=O)(=O)O)cc2S(=O)(=O)O)cc(C(=O)Nc2ccc(S(=O)(=O)O)cc2S(=O)(=O)O)c1 | – | inactive
CC(=O)Nc1nonc1NC(=O)c1ccc(C(C)(C)C)cc1 | – | 10 µM (active)
Cc1cc(=O)[nH]c2ccccc12 | – | inactive
CCOC(=O)CSc1n[nH]c(NC(=O)c2cccc(C)c2)n1 | – | inactive
COc1ccc2c(Cl)cc(NC(=S)Nc3ccccc3)nc2c1 | -18.8% [at 11.4 µM] | –
O=C1Nc2ccc(F)cc2C12SCCS2 | – | inactive
CC(C)(CO)Cc1cc(C(C)(C)C)c(O)c(C(C)(C)C)c1 | – | inactive
O=S(=O)(O)c1ccc2cc(N=Nc3cc(S(=O)(=O)O)c4cccnc4c3O)ccc2c1 | -2.47% [at 11.4 µM] | –
CN1CCc2c(c3c(n2C)CCN(C)[C@H]3c2ccccc2F)[C@@H]1c1ccccc1F | – | inactive
CCOc1cc(-c2noc(N)c2C#N)cc(OCC)c1OCC | – | inactive
CSc1ccccc1N1CCN(C(=O)Nc2ccc3c(c2)NC(=O)CO3)CC1 | – | inactive
O=c1c(-c2cc(F)cc(F)c2)nc2cnc(N3CCOCC3)nc2n1C1CC1 | – | inactive
O=C(NCc1ccccc1Cl)c1cnccn1 | – | inactive

SMILES | activity, negative = inhibition | AC50
COc1cc(/C=C(/NC(=O)c2ccccc2)C(=O)Nc2ccccc2)c([N+](=O)[O-])cc1OC | – | inactive
COc1ccc(-c2nc3cnc(Nc4ccccc4)nc3n(Cc3cccs3)c2=O)cc1 | – | inactive
C=CCNCCCCOc1c(Cl)cc(C)cc1Br | – | 0.178 µM (active)
CN1CCN(c2ncnc3ccc(-c4cccc(NS(C)(=O)=O)c4)cc23)CC1 | – | inactive
Cc1ccc(CNCC(O)(c2ccc(F)cc2)c2ccc(F)cc2)cc1 | – | 1 µM (active)
COc1c(/C=N/Nc2nc(N3CCCCC3)nc(N3CCCCC3)n2)cccc1[N+](=O)[O-] | – | inactive
COCC(=O)N1CCC[C@@]2(CCN(Cc3ccc(C#N)cc3)C2)C1 | – | inactive
Cc1cccc(-c2nnc(SCc3ccccc3)o2)c1 | – | inactive
CCOC(=O)c1sc2c(c1C)c(=O)c(C(=O)OCC)cn2CC | – | inactive
Cn1c(=O)c(-c2cc(F)cc(F)c2)nc2cncnc21 | – | inactive
CCc1cc2c(Sc3nc4ccccc4s3)ncnc2s1 | – | inactive
Cc1cc(C)c2nc(-c3ccccn3)cc(C(=O)Nc3ccc(S(=O)(=O)Nc4cc(C)on4)cc3)c2c1 | – | inactive
Cc1ccc(NCCC(=O)c2ccc(Cl)cc2)cc1C | – | inactive
Cc1ccc(NC(=O)C2CCN(S(=O)(=O)c3c(C)n[nH]c3C)CC2)nc1 | – | inactive
O/N=C/c1cc(Cl)ccc1OCc1cccc2ccccc12 | – | 15.8 µM (active)
O=C(N/N=C/C=C/c1ccc([N+](=O)[O-])cc1)c1cccs1 | – | inactive
O=C(C1CCN(S(=O)(=O)c2cccc3cccnc23)CC1)N1CCN(c2ccccn2)CC1 | – | inactive
COc1cc(/C=C(/NC(=O)c2ccccc2Cl)C(=O)O)cc(OC)c1OC | – | inactive
CSc1nc2n(n1)C(c1cccc(F)c1)C(C(=O)Nc1ccc(C)cc1C)=C(C)N2 (stereo not drawn) | – | inactive
Cc1ccc2nc(CC(=O)c3ccc4ccccc4c3)c(=O)[nH]c2c1 | -4.59% [at 11.4 µM] | –
O=C=Nc1ccc(Cc2ccc(N=C=O)cc2)cc1 (tested in a mixture with another compound) | 6.78% [at 11.4 µM] | –
NC(=O)CSc1nc2sc(-c3ccccc3)cc2c(=O)n1N | – | inactive
O[C@@H](COc1ccc(Cl)cc1Cl)CN1CCCC1 | – | 0.316 µM (active)
Cc1cc(=O)[nH]c2c1c(C)nn2C1CCOC(C)(C)C1 (stereo not drawn) | – | inactive
COCCCNC(=O)Cn1nc(-c2ccccc2OC)ccc1=O | – | inactive
Cc1ccc2[nH]c(=O)c(NC(N)=S)nc2c1 | – | inactive

SMILES | activity, negative = inhibition | AC50
CC(C)NC(=O)N1CCCC2(CCN(C(=O)c3ccco3)CC2)C1 | – | 2.51 µM (active)
COC(=O)c1ccc(C(NC(=O)c2ccccc2)[C@]2(C)C[C@H]2C2CCCCC2)cc1 (stereo partly drawn) | – | inactive
COc1cccc(-c2cncnc2NCc2cccc(C)c2)c1 | – | 12.6 µM (active)
COc1ccc(CCNc2cc(-c3ccccc3)nc3ncnn23)cc1 | – | inactive
Cc1ccc(C(C(=O)NCc2ccco2)N(C(=O)CNC(=O)c2cccs2)c2ccc(C)cc2C)cc1 (stereo not drawn) | – | inactive
c1ccc2c(c1)c1ccccc1n2Cn1c2ccccc2c2ccccc21 | -12.9% [at 11.4 µM] | –
CCN(CC(=O)Nc1ccc([N+](=O)[O-])cc1OC)c1ccccc1 | – | 14.1 µM (active)
Nc1ccccc1S(N)(=O)=O | – | inactive
COc1cc(OC)c2cc(-c3ccncc3)cnc2c1 | – | inactive
CN1CCC(=C2c3ccccc3C=Cc3ccccc32)CC1 | – | 2.51 µM (active)
C/C(=N/NC(=O)c1cccs1)c1ccc(NC(=O)COc2ccc(Cl)cc2Cl)cc1 | – | inactive
c1ccc(Nc2nc(-c3cccnc3)nc3ccccc23)cc1 | – | inactive
O=C(O)c1cc2ccccc2c(Cc2cc3ccccc3c(C(=O)O)c2O)c1O (tested in a mixture with another compound) | – | inactive
O=S(=O)(O)c1ccc(-c2nnc(-c3ccccn3)nc2-c2ccc(S(=O)(=O)O)o2)o1 | 16.6% [at 11.4 µM] | –
C[C@@]12CC[C@@H]3c4ccc(O)cc4CC[C@H]3[C@H]1C[C@@H](O)[C@H]2O | 2.27% [at 25.6 µM] | –
Cc1c(Nc2ncccc2C(=O)O)cccc1C(F)(F)F | 6.69% [at 25.6 µM] | –
C=CCn1c(=O)c(C(=O)NCCN(CC)CC)c(O)c2ccccc21 | – | 4.47 µM (active)
Oc1cc2c(cc1O)CN(C(=S)NCCc1ccc(Cl)cc1)CCC2 | – | 12.6 µM (active)
COC(=O)[C@H](C)NC(=O)C/C=C\[C@@H](C)[C@H]1C=C[C@H](O)[C@@H](CO)O1 | 3.59% [at 11.4 µM] | –
Cn1c(=O)c(-c2ccc(Cl)cc2)nc2cnc(Oc3ccccc3)nc21 | – | inactive
Cc1cccc(C(=O)c2ccccc2C(=O)O)c1O | – | inactive
CC(/C=N\NC(=O)Cn1c(C)nc2ccccc21)=C\c1ccccc1 | – | inactive
COc1ccccc1CNc1ncncc1-c1ccccc1OC | – | 10 µM (active)
O=c1c(-c2cccc(F)c2)nc2cncnc2n1Cc1ccccc1Cl | – | inactive
Nc1nc(N)[n+]([O-])c(N)c1NCO | -8.44% [at 11.4 µM] | –
